High-throughput results as filed in PubChem BioAssay.
ARNT-TACC3 inh = disruptors of human ARNT/TACC3 interaction. Q9Y6A5. AlphaScreen His-ARNT PAS-B/GST-TACC3 binding, luminescence; TACC3 fragment carries E629A point mutation. inhibition, % at 9.99 µM. 0.66% of 390,000 active. AID 623870;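 active = mean inhibition of replicates at least 50% and at least half of replicates each reaching 50%; inconclusive = half or more replicates reach 50% but mean below 50%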
aDG glyco act = increases alpha dystroglycan glycosylation; activation, % at 10 µM; 0.22% of 360,000 active; Pro5-aDG cells, alpha-DG glycosylation AlphaScreen (IIH6); 0% Pro5, 100% B10-LARGE cell signal; AID 624168;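 active = activation of at least 8% versus controls, or a plate z-score of at least 8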;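 also: Pro5 are CHO cells carrying HIG-tagged alpha-DG that lacks glycosylation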
Cardio protect = protects H9c2 cardiomyocytes from peroxide injury | 0.63% of 360,000 active | protection from H2O2 cell death, % at 20 µM | H2O2 injury protection, ATPLite, 2 h;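 active = compounds giving at least 50% protection of heart cells from peroxide-induced death in the single-dose screen, raw or plate-pattern-corrected value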
Vif inh = HIV Vif inhibition; inhibition, % at 7.49 µM; 0.35% of 340,000 active; HEK293T cells, Vif self-association by quenched fluorescence, imaging, 24 h; AID 602346; in the data active = inhibition above about 50%, passing the limit was not always enough; inconclusive = no clear call, values can overlap the other calls; inactive = below about 31%
Glyco luc inh = blocks N-linked glycosylation in D54 reporter cells; D54 ERlucT glycosylation luciferase reporter, 24 h; percent of 100 nM tunicamycin response; reporter increase, % at 12.5 µM; 0.23% of 360,000 active;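 active = mean luciferase reporter signal, scaled so untreated is 0 and the glycosylation-blocking control 100, at or above a set limit in every replicate; inconclusive = mean reaches the limit but not every replicate does; inactive = mean below the limit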;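 also: luciferase carries N-glycosylation sites so blocking glycosylation raises the light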
Each line names hits and unclear results; the compound was inactive in the other large screens. Hits are enriched below; roughly 1.7% of the tested compounds scored in any of these assays.

O=C(N/N=C/c1ccc(-c2cccc([N+](=O)[O-])c2)o1)c1ccccc1O	none
C[C@@H]1CN([C@H](C)CO)C(=O)Cc2cc(NS(C)(=O)=O)ccc2O[C@@H]1CN(C)C(=O)Nc1cccc2ccccc12	none (no result: aDG glyco act, Cardio protect, Vif inh, Glyco luc inh)
CN(C)S(=O)(=O)c1ccc(N2CCCC2)c(C(=O)NCC(=O)Nc2ccc(F)c(F)c2)c1	none
COc1ccc(OC)c(NC(=O)CSc2nn3c(=O)c(C)nnc3s2)c1	ARNT-TACC3 inh 69
COc1cc(/C=N/NC(=O)Nc2cccc3nsnc23)cc(OC)c1OC	none
COc1cc(OC)c2c(-c3ccccc3)cc(=O)oc2c1C(CCN1CCOCC1)c1ccc(N(C)C)cc1 (configuration not stated)	none (no result: Vif inh)
O=C(Nc1cc(Cl)ccc1Cl)P(=O)(O)c1ccccc1	Vif inh 57
COc1ccc(C(C(=O)NCc2ccccc2)N(Cc2ccco2)C(=O)c2snc(C(N)=O)c2N)cc1 (configuration not stated)	Cardio protect 80
CC(=O)c1cccc(OC(=O)c2ccccc2)c1	none
O=C(Nc1ccc(N2CCOCC2)c(Cl)c1)c1cc2ccccc2o1	Vif inh 92
Cc1ccc2nsnc2c1NC(=O)c1ccc(-c2cc(Cl)ccc2Cl)o1	Glyco luc inh 128.5
COc1ccc2[nH]c(CN3CCN(CC(C)C)C(CCO)C3)c(C)c2c1 (configuration not stated)	none
COc1ccccc1NC(=O)c1ccccc1NC(=O)c1ccccn1	Vif inh 51.0 (no result: ARNT-TACC3 inh)
CCOc1ccc2c(c1)C(N(CCN1CCOCC1)C(=O)Nc1ccc(OC)cc1OC)CC(C)(C)O2 (configuration not stated)	none
COC1(OC)N=C(N)C2(C#N)C(c3cccc(Oc4ccccc4)c3)C12C#N (configuration not stated)	none (no result: Vif inh)
NC(=O)CC(NC(=O)c1ccc(Br)cc1)c1ccc(N2CCCCCC2)c([N+](=O)[O-])c1 (configuration not stated)	Glyco luc inh 32.8
O=C1c2c(O)ccc(O)c2C(=O)c2c(NCCNCCO)ccc(NCCNCCO)c21	ARNT-TACC3 inh 65
CCN(CC)c1ccc(N=Nc2ncn[nH]2)cc1	ARNT-TACC3 inh 70
COc1ccc(CCNC(=O)CSc2nn3c(=O)c(C)nnc3s2)cc1OC	none
O=C1N(Cc2ccccc2)CC2(Br)COCOC12O (configuration not stated)	ARNT-TACC3 inh 8.9
CCSS(=O)(=O)c1cccc2cccnc12	ARNT-TACC3 inh 65.0
O=C(Cn1cccc1C(=O)c1ccccc1)NCCCN1CCOCC1	none
CN1CCN(C(=O)C[C@@H]2CC[C@H]3[C@@H](COC[C@@H](O)CN3Cc3cccc(-c4ccncc4)c3)O2)CC1	none (no result: aDG glyco act, Cardio protect, Vif inh, Glyco luc inh)
COc1ccc(NC(=O)Nc2ccc3c(c2)C(=O)N([C@@H](C)CO)C[C@@H](C)[C@H](CN(C)C(=O)Nc2c(C)noc2C)OCCCC[C@@H](C)O3)cc1	none (no result: aDG glyco act, Cardio protect, Vif inh, Glyco luc inh)
N#C/C(=C/c1cccc(O)c1)C(=O)NCc1ccc(Cl)cc1	none
O=C(Nc1nnc(C2=COCCO2)o1)c1ccc(Cc2ccccc2)cc1	none
COc1ccc(C2N(c3ccc(Cl)cc3)C(=O)C3CCCN32)cc1 (configuration not stated)	ARNT-TACC3 inh 29.7
NS(=O)(=O)c1ccc(CCNCc2cc(Cl)ccc2OCc2ccccc2)cc1	none
CC(=O)C1C(c2cn(-c3ccccc3)nc2-c2cccs2)NC(=O)NC1(O)C(F)(F)F (configuration not stated)	ARNT-TACC3 inh 47.0
Cc1ccc(-n2[nH]c(C)c(/C=N/NC(=O)c3ccc(O)cc3O)c2=O)cc1	ARNT-TACC3 inh 62
O=C(CCCSc1ccccc1)Nc1nc(-c2ccccn2)cs1	Cardio protect 64.4
CN(C)c1ccc(/C=C/C(=O)c2ccc(O)cc2)cc1	Vif inh 83
O=C(C[C@H]1CC[C@@H](NC(=O)C2CCOCC2)[C@@H](CO)O1)Nc1nccs1	none (no result: aDG glyco act, Cardio protect, Vif inh, Glyco luc inh)
Cc1ccc(C(=O)Sc2cccccc2=O)cc1	ARNT-TACC3 inh 57
Cc1ccc(S(=O)(=O)N[C@H]2CC[C@H](CCn3cc(C4CC4)nn3)O[C@@H]2CO)cc1	none (no result: aDG glyco act, Cardio protect, Vif inh, Glyco luc inh)
Cn1c2ccccc2c2cc(/C=N/NC(=O)c3cc(O)ccc3O)ccc21	Cardio protect 53
COc1ccc(-n2c(=O)c3ccccc3n(Cc3cccc(C)c3)c2=O)cc1OC	none
O=C(Nc1nnc(C2=COCCO2)o1)c1ccc(Cl)cc1	ARNT-TACC3 inh 52
CC1CCCCN1S(=O)(=O)c1ccc(C(=O)Nc2nnc(-c3ccco3)o2)cc1 (configuration not stated)	none
COc1cc(C(=O)NCC(=O)N/N=C/c2ccc(-c3cccc([N+](=O)[O-])c3)o2)cc(OC)c1OC	Cardio protect 66.3
C=CCn1c(SCC(=O)c2ccc(O)c(O)c2)nnc1-c1ccc(C)cc1	Cardio protect 62
O=[N+]([O-])c1ccc(N/N=C/c2ccc(OCc3cccc4ccccc34)cc2)nc1	Vif inh 148.7
CCOC(=O)C1CCN(C(=O)c2ccc3c(=O)n4nc(Nc5ccccc5OC)sc4nc3c2)CC1	Cardio protect 71 (no result: ARNT-TACC3 inh)
CCOc1cc(CNc2ccc3[nH]c(=O)[nH]c3c2)ccc1OCC(=O)NC(C)(C)C	Cardio protect 57 (no result: Vif inh)
Cc1nn(CC(=O)NCc2ccccc2)c(C)c1[N+](=O)[O-]	none
COc1cc(/C=N/NC(=O)C(=O)Nc2ccccn2)ccc1O	none
CCc1nc(N=Nc2c(O)[nH]c3ccccc23)c2c3c(sc2n1)CCC3	Cardio protect 69
CCCNC(=O)C[C@@H]1CC[C@H]2[C@H](COc3ccc(NC(=O)c4cccc(OC)c4)cc3C(=O)N2C)O1	none (no result: aDG glyco act, Cardio protect, Vif inh, Glyco luc inh)
CC(C)NC(=O)N(C)C[C@H]1OCCCC[C@H](C)Oc2ccc(NC(=O)Nc3ccc4c(c3)OCO4)cc2C(=O)N([C@@H](C)CO)C[C@H]1C	none (no result: aDG glyco act, Cardio protect, Vif inh, Glyco luc inh)
Cc1ccc(S(=O)(=O)Nc2ccc3c(c2)C(=O)N([C@@H](C)CO)C[C@@H](C)[C@H](CN(C)C(=O)CCC(F)(F)F)OCCCC[C@H](C)O3)cc1	none (no result: aDG glyco act, Cardio protect, Vif inh, Glyco luc inh)
Nc1nc(N)c2sc3nc4c(cc3c2n1)CCC4	ARNT-TACC3 inh 76.1
N#C/C(=C\c1ccc(O)c(O)c1)C(=O)Nc1cccc2ncccc12	Cardio protect 55.0
CO[C@H]1CN(C)C(=O)c2cc(NC(=O)NC(C)C)ccc2OC[C@H](C)N(Cc2cncnc2)C[C@H]1C	none (no result: aDG glyco act, Cardio protect, Vif inh, Glyco luc inh)
CC(C)C(=O)NC(=S)Nc1ccccc1N1CCN(C(=O)c2ccc(Cl)cc2)CC1	Cardio protect 52
Cc1c(C(=O)Nc2ccc3nc(N4CCOCC4)sc3c2)oc2ccccc12	Cardio protect 58
Cc1ccc(NC(=O)c2ccc(OCc3c(C)noc3C)cc2)cc1C	none (no result: ARNT-TACC3 inh)
COc1cc2c(C#CCCO)c(-c3ccsc3)oc(=O)c2cc1OC	Cardio protect 64, Glyco luc inh inconclusive (no result: Vif inh)
Cc1ccc(C(C(=O)NCc2ccccc2)N(Cc2ccco2)C(=O)c2snc(C(N)=O)c2N)o1 (configuration not stated)	Cardio protect 61 (no result: ARNT-TACC3 inh)
NNC(=O)c1ccc2[nH]c3c(c2c1)CCCC3	none
C[C@@H]1CCCCO[C@@H](CN(C)C(=O)Nc2ccccc2)[C@H](C)CN([C@H](C)CO)C(=O)c2cc(NC(=O)NC3CCCCC3)ccc2O1	none (no result: aDG glyco act, Cardio protect, Vif inh, Glyco luc inh)
